Source: PubChem (National Center for Advancing Translational Sciences (NCATS))
Hits are enriched below; roughly 19% of the tested compounds scored in any of these assays.
HT1080 IDH1KD tx: kills HT-1080 cells with IDH1 knockdown; HT-1080 IDH1 knockdown viability, ATP luminescence, 48 h; Potency, µM (series often up to 46.1 µM), most hits filed as cytotoxic; actives 2% (n = 360,000); AID 686971
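After a 2 h attachment period, IDH1KD HT-1080 cells took pin-transferred compound for 48 h at 37 °C; ATP-based luminescence after 10 min room-temperature reagent incubation reported viability.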
TDP1 cell noCPT: qHTS for Inhibitors of human tyrosyl-DNA phosphodiesterase 1 (TDP1): qHTS in cells in absence of CPT. DT40 Tdp1-/- hTDP1 cells, no CPT, ATP luminescence, 48 h. Potency, µM (titrated, usually from 46.2 µM), most hits filed as inhibitors. actives 15% (n = 420,000). AID 686978, 2013; note: nearly all actives have a fitted effect of over 55% in size
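Stably hTDP1-transfected Tdp1-null chicken DT40 cells were treated with library compounds minus camptothecin and grown for at least 48 hr at 37 °C, after which cellular ATP was quantified by luminescence.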
TDP1 cell CPT: growth inhibition of DT40 Tdp1-/-;hTDP1 cells with camptothecin (screen for TDP1 inhibitors) | Potency, µM (titrated, usually from 46.2 µM), hits mostly inhibitors | actives 12% (n = 420,000) | AID 686979 | chicken DT40 Tdp1-/-;hTDP1 cells + 20 nM CPT, ATP luminescence, 48 h; note: nearly all actives have a fitted effect of over 55% in size
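Chicken DT40 Tdp1-/- cells complemented with human TDP1, 400 cells/well, exposed to compounds plus 20 nM camptothecin for at least 48 h at 37 C; viability read as ATP content by CellTiter-Glo luminescence.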
ELG1 repair inh: blocks ELG1-dependent DNA repair in HEK293T cells | HEK293T ELG1-luciferase reporter, luminescence, 16 h; DNA damage induced by 5-fluorouridine | Potency, µM (highest dose often 46.1 µM), usual class: inhibitors | actives 2.3% (n = 330,000); note: nearly all actives have a fitted effect of over 55% in size
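DMSO vehicle served as the neutral condition. Each well held 2,000 cells given 5-fluorouridine plus compound; after 16 hr at 37 °C/5% CO2, ONE-Glo was added and luciferase measured 30 min later.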
HT1080-NT tox: kills 2HG-producing HT-1080-NT fibrosarcoma cells | Potency, µM (doses to about 46.1 µM), actives largely listed as cytotoxic | actives 1.6% (n = 360,000) | HT-1080-NT fibrosarcoma viability, CellTiter-Glo ATP luminescence, 48 h;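 note: NT is the 2HG producing partner of a matched IDH1 knockdown line; nearly all actives have a fitted effect of over 55% in size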
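Viability of the 2HG-overproducing fibrosarcoma line after 48 hours of compound exposure at 37 degrees C was determined by luminescence with CellTiter-Glo, and concentration-effect curves were then fitted and categorized.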
IL1B secr inh: blocks inflammasome-driven IL-1 beta release; THP-1 LPS/ATP IL-1B secretion, AlphaLISA, 16 h; stronger effect = lower value; actives 4.7% (n = 360,000); activity change, % at 57.5 µM; in the data active = activity change below about -50%; inconclusive = mostly about -30% to -49%
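THP-1 cells pretreated 1 hr with compounds (up to 57.5 uM final), then stimulated with LPS (250 ng/mL final) plus ATP (1.25 mM final); secreted IL-1B measured by AlphaLISA after 16 hr, decreased signal indicating inhibition.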
A number is an active result; i = inactive; ? = inconclusive; nt = no result given; [ ] = remark or other dose. Unless noted, calls come from the whole dose curve; as a rule, active = well fitted curve in the direction sought with a large enough effect; inconclusive = small, poorly fitted or top-dose-only effect, or another doubt; inactive = no such curve, though single readings can be large; an effect the other way counts as inactive or inconclusive.

SMILES | HT1080 IDH1KD tx | TDP1 cell noCPT | TDP1 cell CPT | ELG1 repair inh | HT1080-NT tox | IL1B secr inh
Cc1ccc(NC(=O)c2ncn(CCCN3CCN(Cc4cccc5ccccc45)CC3)n2)cc1C | ? | 13µM | 21µM | nt | ? | -52
CC12CCC(=O)C=C1CCC1C3CC(O)C(O)(C(=O)CO)C3(C)CC(O)C12F (configuration not stated) | ? | i | i | nt | ? | ?
CCN1C(=O)[C@H]2[C@@H](c3ccc(C)cc3)N[C@]3(CCCN(Cc4cccn4C)C3=O)[C@H]2C1=O | i | ? | i | nt | i | i
CCOc1ccc(CN2CCN(Cc3cc4c(cc3Cl)OCO4)CC2CCO)cc1 (configuration not stated) | i | 16µM | ? | ? | ? | -60
c1ccc(C[n+]2c(-c3ccccc3)csc2Nc2ccccc2)cc1 | i | ? | 10.3µM | ? | i | i
CC(=O)c1ccc(NC(=O)c2ccc(CSc3ccccc3)o2)cc1 | i | ? | 16.4µM | ? | i | ?
Cc1noc(C)c1-c1ccc(C(=O)NCc2cccc(Cl)c2)c2occc12 | i | ? | ? | nt | ? | i
COc1ccc(CCNC(=O)c2ccc(CSc3ccccc3)o2)cc1 | i | i | i | ? | i | -58.6
CCC(C)c1ccccc1NC(=O)CN(C)CCOc1ccc(Cl)cc1 (configuration not stated) | ? | 23µM | ? | i | ? | -77
O=C(NC1CCCCCC1)c1c(O)nc2sccn2c1=O | ? | 14.6µM | 16.4µM | i | i | i
Cc1ccc2nc(SC(C)C(=O)Nc3cccc([N+](=O)[O-])c3)[nH]c2c1 (configuration not stated) | i | ? | ? | ? | i | -73
Cc1ccc(S(=O)(=O)N(C)S(=O)(=O)c2ccc(C)cc2)cc1 | i | i | i | i | i | i
Cc1ccccc1CC(=O)NC1CCN(Cc2ccccc2)CC1 | i | i | i | i | i | i
COC(=O)c1cc(NC(=O)C(C)c2ccc(CC(C)C)cc2)ccc1O (configuration not stated) | i | ? | 21µM | ? | i | i
O=C(COc1ccccc1Cl)Nc1cccc(S(=O)(=O)NC2=NCCCCC2)c1 | i | ? | ? | i | i | i
COc1ccc(N2CCN(C(=O)c3cn(CC(C)C)c(=O)c4c3c3ccccc3n4C)CC2)cc1 | nt | 23µM | ? | nt | nt | nt
COc1cc(NC(=O)c2ccc(-c3ccnn3C)c3ccoc23)cc(OC)c1OC | i | 21µM | ? | nt | i | i
Cc1nn(-c2cccc(Cl)c2)c2nc(-c3cccnc3)cc(C(F)(F)F)c12 | nt | i | i | nt | nt | nt
Cc1ccc(C)c(C(=O)Nc2ccncc2)c1 | i | i | i | ? | i | i
CCCCN(CC)CCCNC(=O)c1cc2cc3ccc(OC)cc3nc2o1 | i | ? | ? | i | i | -50
COc1ccc2cc(CNC3CCS(=O)(=O)C3)c(-c3ccc(OC)c(OC)c3)nc2c1 (configuration not stated) | nt | i | i[9.04 µM] | nt | nt | nt
CCOc1ccc(NC(=O)Cn2c(=O)n(-c3ccccc3)c(=O)c3c4c(sc32)CCCC4)cc1 | nt | i | ? | nt | nt | nt
CS(=O)(=O)N1CCC2(CC1)CN(c1cccc(-c3ccccc3)c1)C2 | nt | 18µM | ? | nt | nt | nt
Cc1ccc(NC(=O)c2sccc2-n2cccc2)c(C)c1 | i | ? | 21µM | i | i | i
Cc1ccc(NC(=O)CCc2c(C)nc3c(-c4ccc(F)cc4)c(C)nn3c2C)cc1F | nt | ? | i | nt | nt | nt
Cc1cc(C)nc(-n2nc(C)cc2NC(=O)CN2CCC(C)CC2)n1 | i | 5.8µM | 5.17µM | i | i | i
Cc1noc(C)c1COc1ccc(C(=O)OCC(=O)Nc2ccc(C(=O)N(C)C)cc2)cc1 | i | i | i | i | i | i
